# Measured values reported in PubChem BioAssay (NCI).
# This is part of a sample that, as a whole, favours compounds with a hit. Of some 83,000 tested, about 20% had one in any assay.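 Plates (96-well) were seeded with cells, treated with compound at one concentration, and incubated for 48 hours before percent growth was determined.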 A number with no mark means an inactive call. Active and inactive are the calls of the source. Rule for the calls: active = growth percent below 10; inactive = the rest.
# Tested on: MDA-MB-468 breast
# Assay: NCI-60 one-dose screen, 48 h (100 = growth as untreated, 0 = no growth, -100 = all killed)
# Details: 10 µM unless noted
row,SMILES,growth
1,COC(=O)C1=C(C(=O)Nc2cccnc2)C2OC1(C(Cc1ccccc1)Oc1ccccc1)C1OC21 (stereo not given),-66.3% (active)
2,O=C(Cn1cc(CSc2nc3ccccc3o2)nn1)Nc1ccc([N+](=O)[O-])cc1,98.7%
3,COc1ccc(-c2oc3cc(O)cc(O)c3c(=O)c2OC)cc1O,-3.48% (active)
4,COc1ccc(-n2nc(C)c3c(Nc4ccc(NC(=O)Nc5ccc(Cl)c(C(F)(F)F)c5)cc4)ncnc32)cc1,-19.9% (active)
5,COc1ccc(C(=O)C(C#N)c2cc(OC)c(OC)c(OC)c2)cc1 (stereo not given),102%
6,O=C(Nc1ccc(Br)cc1)Nc1cccc(Br)c1,27.2%
7,O=C(CCC(=O)OC1CCCC1)OC1CCCC1,100%
8,CCCCCCC/C=C/[C@H]1O[C@]2(O)C(=O)C=C3C[C@@H](O[C@@H]4O[C@H](CO)[C@@H](O)C(O)[C@@H]4O)C[C@@H]3[C@H]2C=C1C (stereo not given in full),-3.04% (active)
9,CCOC(=O)c1[nH]c(-c2ccc(Cl)cc2)cc1-c1cccnc1,-1.1% (active)
10,O=C(Nc1ccc(NC(=O)c2cc(=O)[nH]c3ccccc23)cc1)Nc1cccc(Cl)c1,64.4%
11,O=Cc1ccc([N+](=O)[O-])s1,103%
12,C#CCNC1CCC(c2csc(C#C)n2)=C1C (stereo not given),58.9%
13,CN(c1ccc(Cl)cc1)S(=O)(=O)c1ccc(-c2cnc(C3CC3)o2)cc1,22.7%
14,O=C(Nc1ccc(F)cc1F)c1cc(F)ccc1O,-0.731% (active)
15,COc1cc2c(c(OC)c1OC)CCC(c1cccc(C(=O)Nc3ccc(C#N)cc3)c1)O2 (stereo not given),46.4%
16,Nc1nc(-c2ccccn2)cc(-c2cc(-c3ccccn3)nc(N)n2)n1,98.7%
17,COc1ncc(-c2ccc3ncnc(Nc4cccc(Cl)c4)c3c2)cc1NS(=O)(=O)C1CC1,-43.9% (active)
18,CN(C)CCC(=O)Nc1ccc(-n2cc(-c3cccc(NC(=S)Nc4cccc(-c5cn(-c6ccc(NC(=O)CCN(C)C)cc6)nn5)c4)c3)nn2)cc1,-9.56% (active)
19,CCOC(=O)C1=C(C)N=C2Sc3cc(OC(F)(F)F)ccc3N2[C@H]1c1ccccn1,29.1%
20,COc1cc2cc(NCc3ccncc3)nc(C)c2cc1OC,87.7%

row,SMILES,growth
1,COc1ccc(-n2c(-c3ccccc3)c(-c3ccccc3)c3c(SCC(=O)N/N=C/c4ccc(Cl)cc4)ncnc32)cc1,77.6%
2,COc1cc(C(=O)O/N=C(\N)Cc2cccc3ccccc23)cc(OC)c1OC,-72.1% (active)
3,CCOC(=O)c1c(SC)nn(-c2cc(=O)[nH]c3ccc(Br)cc23)c1N,115%
4,NS(=O)(=O)c1ccc(CN=C2NC(=O)S/C2=C\c2ccc(Br)cc2)cc1,97.1%
5,CCc1ccccc1C(=O)N(CC)CC,116%
6,CN1CCN(c2ccc(Nc3nc(NCCCNS(=O)(=O)c4cccc(F)c4)c4sccc4n3)cc2)CC1,-5.96% (active)
7,O=C(O)c1ccc([N+](=O)[O-])cc1S(=O)(=O)O,98.6%
8,COc1ccc(-c2nc(SCC(C)C)nc(N/N=C(/C)c3ccc(OC)c(OC)c3)c2C#N)cc1,91.5%
9,c1cc2nc(-c3cn[nH]c3)c3c(c2cc1-c1cn[nH]c1)C1CCC3C1 (stereo not given),78.9%
10,COc1ccc(/C=C\C(=O)/C=C/c2ccc(OC)cc2)cc1,18.7%
11,C/C(=N\OC(=O)Nc1ccccc1)c1ccccc1,83.2%
12,Cc1ccc2nc(SCC(=O)Nc3ccc(-c4nc5ccccc5s4)c(Cl)c3)[nH]c2c1,101%
13,Cc1c(O)c(O)cc2c3c(oc12)CC(c1ccc2c(c1)OCO2)CC3=O (stereo not given),93.2%
14,NC(=S)N/N=C/c1ccc(N)cc1,106%
15,O=C(Nc1ccc(F)cc1)c1cc(-c2ccc(F)cc2F)ccc1O,-7.21% (active)
16,Cc1ccc(C2C3CC4CCCCC4N3[C@@]3(C(=O)Nc4cc(Cl)ccc43)C2C(=O)c2nc3ccccc3[nH]2)cc1 (stereo not given in full),-10.9% (active)
17,O=C(/C=C/c1ccccc1)CC(c1ccccc1)N1CCOCC1 (stereo not given),92.4%
18,CCCCC[C@H]1C/C=C2/C(=O)C(Cl)=C[C@@H]2C/C=C\CCCC(=O)O[C@@H](CCCCC)C/C=C2/C(=O)C(Cl)=C[C@@H]2C/C=C\CCCC(=O)O1,-46% (active)
19,CCOC(=O)C(CC(c1ccccc1)N1CCCCC1)[N+](=O)[O-] (stereo not given),49.7%
20,CC(=O)Cc1nsc(NC(=O)c2cc(-c3cc(Cl)cc(Cl)c3)oc2C)n1,97.6%
